High-throughput results deposited in PubChem BioAssay by several laboratories.
An excerpt weighted towards active compounds, which were near 2.3% of everything screened.
Mcl1-Bid inh: Mcl-1/Bid binding inhibitors, primary screen, biochemical, TR-FRET, 1536-well; Induced myeloid leukemia cell differentiation protein Mcl-1 (Homo sapiens), Q07820; TR-FRET Mcl-1/Bid-Dy647 peptide binding; inhibition, % at 21.7 µM; actives 0.97% (n = 220,000);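 active = compounds that cut the binding signal by more than half at the single screening dose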;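 note: His-tagged Mcl-1 with europium anti-His antibody binding Bid BH3 peptide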
Bcl-xL primary: inhibitors of human Bcl-xL, primary screen, biochemical, fluorescence polarization, HTS. Bcl-2-like protein 1 (Homo sapiens), Q07817. actives 0.7% (n = 320,000). inhibition, % at 10.9 µM. GST-Bcl-xL / FITC-Bim BH3 peptide fluorescence polarization;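 active = inhibition above the mean of all tested compounds plus 3 SD, cutoff set per campaign, cut at about 30% in these data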;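 note: inhibitors lower millipolarization by displacing the labeled peptide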
Target sequence (Q07817 whole entry, looked up): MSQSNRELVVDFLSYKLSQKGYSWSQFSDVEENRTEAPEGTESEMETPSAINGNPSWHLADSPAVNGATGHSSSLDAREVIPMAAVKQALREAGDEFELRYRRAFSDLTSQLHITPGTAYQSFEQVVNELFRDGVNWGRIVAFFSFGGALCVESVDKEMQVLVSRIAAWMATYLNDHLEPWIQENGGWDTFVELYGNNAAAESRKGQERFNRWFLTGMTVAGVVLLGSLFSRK
GLD-1 TGE inh: GLD-1/TGE RNA complex disruptors, primary screen, biochemical, fluorescence polarization | Female germline-specific tumor suppressor gld-1 (Caenorhabditis elegans), Q17339 | purified GLD-1 + fluorescein TGE RNA | inhibition, % at 5.96 µM | actives 0.44% (n = 320,000) | AID 2280, 2010;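 active = percent inhibition above a per-plate cutoff, the plate mean of test compounds plus 3 SD, cut at about 30% in these data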
Target sequence (Q17339 whole entry, looked up): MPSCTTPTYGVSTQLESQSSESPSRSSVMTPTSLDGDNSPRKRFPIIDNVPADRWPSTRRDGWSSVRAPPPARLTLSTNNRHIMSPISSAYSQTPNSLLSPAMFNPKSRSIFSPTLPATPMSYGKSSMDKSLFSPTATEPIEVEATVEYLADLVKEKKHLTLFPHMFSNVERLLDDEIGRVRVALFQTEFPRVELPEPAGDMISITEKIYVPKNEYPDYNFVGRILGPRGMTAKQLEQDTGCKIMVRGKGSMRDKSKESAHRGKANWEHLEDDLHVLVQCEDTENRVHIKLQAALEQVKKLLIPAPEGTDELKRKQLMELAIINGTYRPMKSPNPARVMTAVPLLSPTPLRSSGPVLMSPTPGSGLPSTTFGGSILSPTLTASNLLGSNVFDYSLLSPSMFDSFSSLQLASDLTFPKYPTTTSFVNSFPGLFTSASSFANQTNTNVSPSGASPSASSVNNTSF
MCL1-BIM inh: inhibitors of MCL1 binding to BIM-BH3, primary screen, biochemical, fluorescence polarization | Induced myeloid leukemia cell differentiation protein Mcl-1 (Homo sapiens), Q07820 | GST-MCL1 / FITC-Bim-BH3 fluorescence polarization | inhibition, % at 10.9 µM | actives 0.68% (n = 320,000) | AID 2057, 2009;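 active = inhibition above the mean inhibition of all tested compounds plus 3 SD, set per campaign, cut at about 40% in these data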;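 note: higher means more loss of mP so more displacement of Bim peptide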
Bim-Mcl-1: inhibitors of Bim peptide binding to Mcl-1, primary screen, biochemical, bead-based flow cytometry, multiplex; Bim peptide-Mcl-1 binding; inhibition, % at 10 µM; actives 0.1% (n = 190,000); AID 1009, 2008; in the data active = inhibition above about 40%
Mcl1-Noxa inh: Mcl-1/Noxa binding inhibitors, primary screen, biochemical, TR-FRET, 1536-well; actives 1.5% (n = 220,000); Induced myeloid leukemia cell differentiation protein Mcl-1 (Homo sapiens), Q07820; AID 1022, 2008; inhibition, % at 21.7 µM; TR-FRET Mcl-1/Noxa peptide binding, 2 h;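 active = compounds that cut the protein-peptide binding signal by more than 50% relative to plate controls in a single-dose test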;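 note: His-tagged Mcl-1 with rhodamine Noxa BH3 peptide and terbium anti-His antibody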
Of the large screens only hits and unclear results are named; the others gave an inactive call; ! = repeats disagree.

Cc1cccc(N2C(=O)NC(=O)/C(=C\C=C\c3ccco3)C2=O)c1	none (no result: Bim-Mcl-1)
c1cncc(C2CCCCN2)c1 (centres undefined)	Mcl1-Bid inh 61.2 (no result: Bim-Mcl-1)
O=C1Nc2ccccc2C1Cc1nc2ccccc2c(=O)n1-c1ccccc1 (centres undefined)	Mcl1-Bid inh 54.0 (no result: Bim-Mcl-1)
COCCOC(=O)c1c(N)n(Cc2ccco2)c2nc3ccccc3nc12	Bcl-xL primary 30.7, GLD-1 TGE inh 63.3 (no result: Mcl1-Bid inh, Bim-Mcl-1, Mcl1-Noxa inh)
CN(C)CCSCc1nnc2n1-c1ccc(Cl)cc1C(c1ccccc1Cl)=NC2	none (no result: Mcl1-Bid inh, Bim-Mcl-1, Mcl1-Noxa inh)
O=P(O)(O)C#Cc1ccccc1	Mcl1-Bid inh 96.4 (no result: Bcl-xL primary, GLD-1 TGE inh, MCL1-BIM inh)
Cc1ccc(-c2nc(N(C)C3CCN(C)CC3)c3ccccc3n2)cc1	Mcl1-Noxa inh 62.9
COc1ccc(P2(=O)Nc3ccccc3N2)cc1	Bcl-xL primary 61.7, MCL1-BIM inh 51.8
COc1cc(O)c(C(=O)O)c(-c2cc(O)c(O)cc2C)c1	Mcl1-Noxa inh 92.6 (no result: Bim-Mcl-1)
CN1CCN2c3ccc(N)cc3CC3(C(=O)NC(=O)NC3=O)C2C1 (centres undefined)	Mcl1-Bid inh 96.9 (no result: Bcl-xL primary, GLD-1 TGE inh, MCL1-BIM inh, Bim-Mcl-1)
O=C1c2ccccc2C(=O)N1Cc1nc2ccccc2c(=O)n1-c1cccnc1	Mcl1-Bid inh 73.5
CN(C)c1ccc(/C=C/C=C2/C(=O)NC(=O)N(c3ccccc3)C2=O)cc1	Mcl1-Bid inh 51.5, Mcl1-Noxa inh 58.2 (no result: Bcl-xL primary, GLD-1 TGE inh, MCL1-BIM inh)
CCCNC(=O)c1c(N)n(Cc2ccc3c(c2)OCO3)c2nc3ccccc3nc12	Mcl1-Noxa inh 56.3
O=C(O)CCC(=O)NCCC1=c2ccccc2=N/C1=C\c1c(O)n(Cc2ccc(F)cc2)c(=S)[nH]c1=O	Mcl1-Bid inh 100.2, Mcl1-Noxa inh 103.5 (no result: Bim-Mcl-1)
Cc1ccc2c(c1)=C/C(=C\c1c(O)[nH]c(=S)[nH]c1=O)C(=O)N=2	Mcl1-Noxa inh 56.7
COc1cc2nc(N3CCN(C(=O)c4ccco4)CC3)nc(N)c2cc1OC	Mcl1-Bid inh 67.4!, Mcl1-Noxa inh 58.2!
CC(C)CCNC(=O)c1c(N)n(Cc2ccc3c(c2)OCO3)c2nc3ccccc3nc12	none
COc1ccccc1NC(=O)COC(=O)c1cc(C)n(C2CC2)c1C	none (no result: Mcl1-Bid inh, Bcl-xL primary, MCL1-BIM inh, Bim-Mcl-1, Mcl1-Noxa inh)
O=C(N/N=C/c1c(O)n(Cc2ccc(F)cc2)c(=O)[nH]c1=O)c1ccccc1	none (no result: Bim-Mcl-1)
O=C1NC(=O)C2(Cc3ccccc3N3CCCC32)C(=O)N1 (centres undefined)	Bcl-xL primary 36.6
Cn1c(O)c(C=NC2CCN(Cc3ccccc3)CC2)c(=O)n(C)c1=O	none (no result: Mcl1-Bid inh, Bim-Mcl-1, Mcl1-Noxa inh)
CNC(=O)OCc1n(C)cc[n+]1C	Mcl1-Bid inh 87.1
C=C1C(=O)[C@@]23C[C@H]4[C@@H]5[C@@]6(C)CCC[C@@]57[C@@H]2[C@@H](O)[C@@H]1C[C@H]3[C@H]7N4C6	none (no result: Mcl1-Bid inh, Bim-Mcl-1, Mcl1-Noxa inh)
Cc1sc(-n2c(C)cc(C=C3C(=O)NC(=O)NC3=O)c2C)c(C#N)c1C	none
COc1ccc(C(=O)CC2(CC(=O)c3ccc(OC)cc3)C(=O)N(C)C(=O)N(C)C2=O)cc1	none
CCCNC(=O)N1[C@H]2CC[C@@H]1C(C(=O)OC)=C(c1ccc(C(C)=O)cc1)C2	none (no result: Mcl1-Bid inh, Bim-Mcl-1, Mcl1-Noxa inh)
O=C1NC(=O)N(Cc2ccco2)C(=O)/C1=C/C=C/c1ccco1	Mcl1-Noxa inh 52.4 (no result: Bim-Mcl-1)
O=C1NC(=O)N(c2ccccc2)C(=O)/C1=C/C=C/c1ccco1	none (no result: Bim-Mcl-1)
CN1C(=O)N(C)C(=O)C2(Cc3c(ccc4ccccc34)N(C)C2)C1=O	Mcl1-Noxa inh 50.9
Cc1ccc2c(c1)=NC(=O)/C(=C/c1c(O)[nH]c(=O)[nH]c1=O)C=2	none (no result: Bim-Mcl-1)
Cc1ccc(-n2c(O)c(/C=N/Nc3ccccc3)c(=O)[nH]c2=O)cc1C	none (no result: Bim-Mcl-1)
Cn1c(O)c(C=Nc2ccc(F)cc2)c(=O)[nH]c1=O	none (no result: Mcl1-Bid inh, Bim-Mcl-1, Mcl1-Noxa inh)
COc1cc(N2CCOCC2)ccc1C=C1C(=O)NC(=O)NC1=O	Bim-Mcl-1 42.0
CCC1(c2ccccc2)C(=O)N(COC)C(=O)N(COC)C1=O	Mcl1-Noxa inh 52.4
COc1ccc(CCn2c(O)c(/C=N/NC(=O)c3ccncc3)c(=O)[nH]c2=O)cc1OC	none
COCCCNC(=O)c1c(N)n(Cc2ccco2)c2nc3ccccc3nc12	Bcl-xL primary 48.8, GLD-1 TGE inh 47.1, MCL1-BIM inh 53.9, Mcl1-Noxa inh 55.3 (no result: Bim-Mcl-1)
Cc1cccc(N2C(=O)NC(=O)/C(=C/c3ccc([N+](=O)[O-])o3)C2=O)c1	Bcl-xL primary 32.8, MCL1-BIM inh 47.5, Mcl1-Noxa inh 71.9
CN1C(=O)C(Cc2nc3ccccc3c(=O)n2-c2ccccc2)c2ccccc21 (centres undefined)	none
C=CCC1(CN2CCCCCC2=O)C(=O)NC(=O)NC1=O	Mcl1-Bid inh 61.1
COC(=O)c1c(C)[nH]c(C(=O)C(C)[N+]23CCN(CC2)CC3)c1C (centres undefined)	Mcl1-Bid inh 73.6
CC(C)(C)n1c(O)c(C=Nc2ccc3c(c2)CCC3)c(=O)[nH]c1=O	Mcl1-Noxa inh 71.4
COc1ccc(N/N=C/c2c(O)n(-c3cccc(C)c3)c(=O)[nH]c2=O)cc1	Bcl-xL primary 40.1
CN1C(=O)N(C)C(=O)C2(Cc3cc(N)ccc3N3CCN(c4ccccc4F)CC32)C1=O (centres undefined)	Mcl1-Bid inh 91.2, Mcl1-Noxa inh 56.7
C=C(c1ccccc1)P(=O)(O)O	none
CCOC(=O)c1c(C)n(Cc2ccco2)c2c1cc(O)c1ccccc12	none
COc1ccc(CCNC(=O)COC(=O)Cc2ccccc2)cc1	Mcl1-Bid inh 78.0
CCOC(=O)CSc1ccc(C(=O)N2CCC3(CC2)OCCO3)cc1[N+](=O)[O-]	none (no result: Mcl1-Bid inh, Bim-Mcl-1, Mcl1-Noxa inh)
CCCCCCn1c(O)c(C=NCCN2CCOCC2)c(=O)[nH]c1=O	Mcl1-Bid inh 99.4
CCCCCCn1c(O)c(C=NCCN2CCCCC2)c(=O)[nH]c1=O	none
CCCNC(=O)N1[C@H]2CC[C@@H]1C(C(=O)OC)=C(c1ccc(S(C)(=O)=O)cc1)C2	none (no result: Mcl1-Bid inh, Bim-Mcl-1, Mcl1-Noxa inh)
COc1ccc(CN2C(=O)NC(=O)/C(=C/c3ccc([N+](=O)[O-])o3)C2=O)cc1	Mcl1-Noxa inh 94.8 (no result: Bcl-xL primary, GLD-1 TGE inh, MCL1-BIM inh)
CCCNC(=O)c1c(N)n(Cc2ccco2)c2nc3ccccc3nc12	none
C=CCC1(CN2CCCC2=O)C(=O)NC(=O)NC1=O	none
CC(C)CNC(=O)c1c(N)n(Cc2ccco2)c2nc3ccccc3nc12	Mcl1-Noxa inh 87.1
CC(C(=O)c1c[nH]c2ccccc12)N1CCN(C(=O)c2ccco2)CC1 (centres undefined)	none (no result: Bim-Mcl-1)
CN1CCC(N(C)c2ncnc3ccc(Br)cc23)CC1	none (no result: Bcl-xL primary, GLD-1 TGE inh, MCL1-BIM inh)
CCn1nc(-c2ccccc2)nc2c(=O)n(C)c(=O)nc1-2	Bcl-xL primary 136.0, GLD-1 TGE inh 128.3, MCL1-BIM inh 148.3
